The campaign covered roughly 39,000 compounds. About 3,300 (8.5%) were called active. The sample as a whole holds a higher share of actives than the screen did.
The compounds below were run on HepG2 (assay: cytotoxicity call (relative viability < 0.9)). Conditions: 10 µM.

Row | Structure (SMILES) | cytotoxicity call
1 | C=CCN(CC=C)S(=O)(=O)c1nnc[nH]1 | inactive
2 | C[C@@H]1CN([C@@H](C)CO)C(=O)c2cccc(NC(=O)c3nc4ccccc4s3)c2O[C@H]1CN(C)C(=O)Nc1cccc2ccccc12 | active
3 | C[C@@H]1CCCCO[C@@H](CN(C)Cc2ccc(C(=O)O)cc2)[C@H](C)CN([C@@H](C)CO)C(=O)c2cc(NS(=O)(=O)c3cccs3)ccc2O1 | inactive
4 | C[C@@H]1CN([C@@H](C)CO)C(=O)c2cc(C#Cc3ccccc3)cnc2O[C@@H]1CN(C)C(=O)CCN1CCCCC1 | inactive
5 | Cc1c(Cl)cccc1Nc1ccccc1C(=O)O | inactive
6 | C[C@@H]1CN([C@@H](C)CO)C(=O)c2cc(NC(=O)Nc3cccc4ccccc34)ccc2O[C@@H](C)CCCCO[C@H]1CN(C)Cc1ccc2c(c1)OCO2 | active
7 | COc1ccc(CN(C)C[C@H]2Oc3ccc(NS(=O)(=O)c4c(C)noc4C)cc3CC(=O)N([C@H](C)CO)C[C@@H]2C)cc1 | inactive
8 | Cc1noc(C)c1NC(=O)N[C@H]1C=C[C@H](CC(=O)N2CCN(C)CC2)O[C@@H]1CO | inactive
9 | C[C@H](CO)N1C[C@H](C)[C@H](CN(C)C(=O)Nc2ccc(F)cc2)Oc2c(NS(=O)(=O)c3cn(C)cn3)cccc2C1=O | inactive
10 | COc1ccc2c3c([nH]c2c1)[C@@H](CO)N(CC1CCCC1)C[C@]13CCN(CC1)C(=O)c1ccc(cc1)F | inactive
11 | CCCNC(=O)N1C[C@]2(CCN(CC2)S(=O)(=O)c2ccc(cc2)OC)c2c(n(c3cc(ccc23)OC)C)[C@@H]1CO | active
12 | C[C@H](CO)N1C[C@H](C)[C@@H](CN(C)C(=O)Nc2ccccc2C(F)(F)F)OCc2cn(nn2)CCCC1=O | inactive
13 | O=C(C[C@H]1CC[C@@H]2[C@H](COC[C@H](O)CN2C(=O)c2ccccc2F)O1)N1CCN(c2ccccc2)CC1 | inactive
14 | C[C@@H]1CN([C@@H](C)CO)C(=O)c2cc(NS(=O)(=O)c3ccccc3)ccc2O[C@@H](C)CCCCO[C@@H]1CN(C)Cc1ccccc1 | inactive
15 | C[C@@H]1CN([C@H](C)CO)C(=O)Cc2cc(NC(=O)Cc3cn(C)c4ccccc34)ccc2O[C@@H]1CN(C)S(=O)(=O)c1cn(C)cn1 | inactive
16 | COc1ccc(-n2nc(CCC(=O)N(C)O)cc2-c2ccc(Cl)cc2)cc1 | active
17 | CC(C=CC1(O)C(C)=CC(=O)CC1(C)C)=CC(=O)O (mixture of isomers) [ABSCISIC ACID (cis,trans; +/-) ] | inactive
18 | O.O=C([O-])CC(O)(CC(=O)[O-])C(=O)[O-].[Li+].[Li+].[Li+] | inactive
19 | C[C@@H]1CN([C@@H](C)CO)C(=O)c2cc(NS(=O)(=O)c3cn(C)cn3)ccc2O[C@@H](C)CCCCO[C@@H]1CN(C)C(=O)CCCN(C)C | inactive
20 | C[C@H](CO)N1C[C@H](C)[C@H](CN(C)C(=O)Nc2ccc(C(F)(F)F)cc2)OCCCC[C@H](C)Oc2ccc(NS(=O)(=O)c3ccccc3)cc2C1=O | inactive
21 | C[C@H](CO)N1C[C@H](C)[C@@H](CN(C)S(=O)(=O)c2ccc(F)cc2)Oc2ccc(NC(=O)Cc3ccccc3)cc2CC1=O | inactive
22 | Nc1ccn([C@@H]2O[C@H](CO)[C@@H](O)[C@H]2O)c(=O)n1 | inactive

Row | Structure (SMILES) | cytotoxicity call
23 | COc1ccccc1C#Cc1ccc2c(c1)O[C@@H](CN(C)Cc1ccncc1)[C@@H](C)CN([C@@H](C)CO)S2(=O)=O | inactive
24 | C[C@@H]1CN([C@H](C)CO)C(=O)c2cc(NC(=O)Cc3ccccc3)ccc2O[C@@H](C)CCCCO[C@@H]1CN(C)Cc1ccc(C(=O)O)cc1 | inactive
25 | Cc1ccc(S(=O)(=O)Nc2cccc3c2O[C@@H](CN(C)Cc2ccc(C(F)(F)F)cc2)[C@@H](C)CN([C@H](C)CO)C3=O)cc1 | inactive
26 | C[C@@H]1CCCCO[C@@H](CN(C)S(=O)(=O)c2ccc(Cl)cc2)[C@H](C)CN([C@H](C)CO)C(=O)c2cc(NC(=O)Cc3ccccc3)ccc2O1 | active
27 | C[C@@H]1CN([C@@H](C)CO)C(=O)Cc2cc(NC(=O)Cc3cn(C)c4ccccc34)ccc2O[C@H]1CN(C)Cc1ccc(-c2ccccc2)cc1 | inactive
28 | CC1CCC2(OC1)OC1CC3C4CC=C5CC(O)CCC5(C)C4CCC3(C)C1C2C (centres undefined) | inactive
29 | CC(=O)NCCCC[C@@H]1NC(=O)[C@@H]2C[C@H](C(=O)NCCCC[N+](C)(C)C)[C@H](c3cccc(OCCO)c3)N2C1=O | active
30 | C[C@@H]1CCCCO[C@H](CN(C)C(=O)C2CCCCC2)[C@@H](C)CN([C@H](C)CO)C(=O)c2cc(NC(=O)c3ccncc3)ccc2O1 | inactive
31 | O=C1N[C@@H](Cc2c[nH]c3ccccc23)COC(=O)[C@@H](Cc2ccc(F)cc2)CC=CC[C@@H]1CC(=O)N(CCO)Cc1ccccc1 | active
32 | C[C@H](CO)N1C[C@H](C)[C@H](CN(C)C(=O)Nc2ccc(F)cc2)Oc2ccc(NS(=O)(=O)c3cn(C)cn3)cc2C1=O | inactive
33 | COc1ccc([Si](C)(C)[C@@H]2[C@@H](CCn3cc([C@H](O)c4ccccc4)nn3)O[C@]3(C(=O)N(Cc4cccc(N5C(=O)c6cccc7cccc5c67)c4)c4ccccc43)[C@H]2C)cc1 | inactive
34 | COc1ccc(CN(C)C[C@@H]2OCCCC[C@H](C)Oc3ccc(NC(=O)Nc4ccc(F)cc4)cc3C(=O)N([C@@H](C)CO)C[C@@H]2C)cc1 | active
35 | C[C@@H]1CN([C@H](C)CO)C(=O)Cc2cc(NS(=O)(=O)c3ccccc3)ccc2O[C@@H]1CN(C)S(C)(=O)=O | inactive
36 | COc1ccc(NC(=O)Nc2ccc3c(c2)C(=O)N([C@@H](C)CO)C[C@H](C)[C@H](CN(C)S(=O)(=O)c2ccc(OC)cc2)OCCCC[C@@H](C)O3)cc1 | inactive
37 | C[C@H](CO)N1C[C@H](C)[C@@H](CN(C)C(=O)Nc2ccc(F)cc2)OCCCC[C@H](C)Oc2ccc(NC(=O)NC3CCCCC3)cc2C1=O | inactive
38 | Cn1c(=O)c(=O)n(C)c2cc(S(=O)(=O)CCC(=O)NCc3ccccc3)ccc21 | inactive
39 | C[C@@H]1CCCCO[C@H](CN(C)Cc2ccc(C(F)(F)F)cc2)[C@H](C)CN([C@H](C)CO)C(=O)c2cc(N(C)C)ccc2O1 | active
40 | CO[C@H]1/C=C\O[C@@]2(C)Oc3c(C)c(O)c4c(c3C2=O)[C@]2(C=C(NC(=O)/C(C)=C\C=C/[C@@H](C)[C@@H](O)[C@@H](C)[C@@H](O)[C@@H](C)[C@@H](OC(C)=O)[C@@H]1C)C4=O)OCC(=O)O2 | inactive
41 | COc1ccc(CNC(=O)C[C@H]2C[C@H]3c4cc(NC(=O)NC5CCCC5)ccc4O[C@H]3[C@H](CO)O2)cc1 | inactive
42 | C[C@H]1CN([C@@H](C)CO)C(=O)Cc2cc(NC(=O)Cc3ccccc3)ccc2O[C@H]1CN(C)S(=O)(=O)c1cccs1 | inactive
43 | CCS(=O)(=O)Nc1ccc2c(c1)C(=O)N(C)[C@H]1CC[C@@H](CC(=O)NCc3ccccc3F)O[C@@H]1CO2 | inactive
44 | O=C(CCCCCCC(=O)Nc1ccccc1)NO | active

Row | Structure (SMILES) | cytotoxicity call
45 | COc1ccc(CN(C)C[C@H]2OCCCC[C@@H](C)Oc3ccc(NC(=O)Nc4ccc(F)cc4)cc3C(=O)N([C@@H](C)CO)C[C@@H]2C)cc1 | active
46 | O=C(CN1CCOCC1)N[C@@H]1CC[C@@H](CCn2cc(C3CCCC3)nn2)O[C@H]1CO | inactive
47 | CC(C)NC(=O)Nc1ccc2c(c1)C(=O)N([C@@H](C)CO)C[C@H](C)[C@@H](CN(C)Cc1ccc(C(=O)O)cc1)O2 | inactive
48 | C[C@H](CO)N1C[C@H](C)[C@H](CN(C)Cc2ccc3c(c2)OCO3)Oc2c(NS(C)(=O)=O)cccc2C1=O | inactive
49 | Cc1ccc(S(=O)(=O)N(C)C[C@H]2Oc3ccc(NC(=O)CCCN(C)C)cc3C(=O)N([C@@H](C)CO)C[C@@H]2C)cc1 | inactive
50 | CC(C)NC(=O)N[C@H]1CC[C@H](CCN)O[C@H]1CO | inactive
51 | C[C@@H]1CN([C@H](C)CO)C(=O)Cc2cc(NC(=O)Nc3ccc(C(F)(F)F)cc3)ccc2O[C@@H]1CN(C)S(C)(=O)=O | inactive
52 | NC(CC(=O)O)C(=O)O (centres undefined) | inactive
53 | CC(C)NC(=O)Nc1ccc2c(c1)C(=O)N([C@H](C)CO)C[C@H](C)[C@H](CN(C)C(=O)C1CCCCC1)OCCCC[C@@H](C)O2 | inactive
54 | Nc1ccc(CCNc2ncnc3c2ncn3[C@@H]2O[C@H](CO)[C@@H](O)[C@H]2O)cc1 | inactive
55 | C[C@H]1CN([C@@H](C)CO)C(=O)c2cc(NS(=O)(=O)c3ccc(Cl)cc3)ccc2O[C@@H]1CN(C)Cc1ccc(C(F)(F)F)cc1 | inactive
56 | C[C@@H]1CN([C@@H](C)CO)C(=O)c2cc(NC(=O)Nc3ccc(C(F)(F)F)cc3)ccc2O[C@@H](C)CCCCO[C@@H]1CN(C)Cc1ccc(C(F)(F)F)cc1 | inactive
57 | COc1ccc(CN(C)C[C@H]2OCCCC[C@@H](C)Oc3ccc(NS(=O)(=O)c4ccc(C)cc4)cc3C(=O)N([C@@H](C)CO)C[C@@H]2C)cc1 | inactive
58 | Cc1ncc(NC(=O)c2ccc(CN3CCN(C)CC3)c(C(F)(F)F)c2)cc1Nc1nccc(-c2cccnc2)n1 | active
59 | CC(C)NC(=O)N(C)C[C@H]1Oc2ccc(NC(=O)Nc3ccc4c(c3)OCO4)cc2C(=O)N([C@@H](C)CO)C[C@H]1C | inactive
60 | C[C@H]1CN([C@@H](C)CO)C(=O)Cc2cc(NC(=O)C3CC3)ccc2O[C@H]1CN(C)C(=O)Nc1ccccc1 | inactive
61 | O=C(NCCCN1CCOCC1)[C@@H]1[C@@H](CO)[C@@H]2Cn3c(ccc(C4=CCCCC4)c3=O)[C@H]1N2 | inactive
62 | C[C@H]1CCCCO[C@@H](CN(C)C(=O)C2CCCCC2)[C@@H](C)CN([C@@H](C)CO)C(=O)c2cc(NC(=O)Nc3ccc(C(F)(F)F)cc3)ccc2O1 | active
63 | O=C(N[C@H]1CC=CC[C@H](CC(=O)N(CCO)Cc2ccccc2)C(=O)N[C@@H](Cc2ccccc2)COC1=O)OCC1c2ccccc2-c2ccccc21 | active
64 | CC(C)CC#Cc1ccc2c(c1)O[C@H](CN(C)C(=O)NC1CCCC1)[C@H](C)CN([C@H](C)CO)S2(=O)=O | inactive
